# Several values for one entry are separate records, joined by “and”; a condition that tells them apart may be missing. Equal entries are not always repeated. Out of some 16,000 compounds screened, about 160 (1%) were called active. Not shown: some 8% with an inconclusive outcome. This is one part of a sample in which actives are shown more often than they occur. The call rests on the fitted dose curve; in most records, active means well fitted activation curve with a large enough effect; inconclusive means small, poorly fitted or top-dose-only effect; inactive means no such curve, though single readings can be large or run the other way.
# Target: Rap guanine nucleotide exchange factor 3 (Homo sapiens) (UniProt O95398)
# Assay: Validation qHTS for agonist of cAMP-regulated guanine nucleotide exchange factor 3 (EPAC1); further: nearly all actives have a fitted effect of over 70% in size
# Settings: EPAC1 Rap1b BODIPY-GDP exchange, fluorescence; max response: active compounds read high, percent of cAMP control response
# Description: Assay Provider (PI): Xiaodong Cheng Ph.D.
# The University of Texas Medical Branch, […], TX
# In multi-cellular eukaryotic organisms, the effects of cAMP are transduced by two ubiquitously-expressed intracellular cAMP receptors, the classic protein kinase A/cAMP-dependent protein kinase (PKA/cAPK) and the more recently discovered exchange protein directly activated by cAMP/cAMP-regulated guanine nucleotide exchange factor (EPAC/cAMP-GEF). Both PKA and EPAC are ubiquitously expressed in all tissues, and an increase in intracellular cAMP levels will lead to the activation of both PKA and EPAC. Therefore, careful dissections of the individual role and relative contribution of EPAC and PKA within the overall cAMP signaling in various model systems are critical for further elucidating the mechanism of cAMP signaling. To date no EPAC-specific antagonists and agonist, as well as isoform-specific agonists have been reported, and developing EPAC-specific pharmacological probes to determine the physiological functions that EPAC play in the overall cAMP-mediated signaling remains a major challenge within the research field. Furthermore, identified regulators of EPAC may lead to new mechanism-based therapeutic strategies specifically targeting the EPAC / cAMP-signaling components as EPAC has been implicated to play important roles in major human pathological conditions such as diabetes, heart disease, and cancer.
# This qHTS will be used to screen the Molecular Libraries Small Molecule Repository (MLSMR) as a concentration-titration series using the NCGC unique quantitative screening (qHTS) platform to find activators for EPAC1. In addition, this assay will also be used as a counterscreen for the EPAC2 qHTS. This fluorescent based assay is developed and validated for EPAC1 that measures exchange using EPAC effector Rap1 complex with BODIPY-GDP, a GDP analog with a tethered fluorophores. Activators are identified by monitoring the change in fluorescence signal as the exchanged free BODIPY-GDP has a reduced fluorescence compared to Rap1-bound BODIPY-GDP. Increase in signal (activation) is the desired outcome for the EPAC1 agonist while no activity in this assay is desired for the EPAC2 agonist counterscreen.
# [1] de Rooij, J., Zwartkruis, F. J., Verheijen, M. H., Cool, R. H., Nijman, S. M., Wittinghofer, A., and Bos, J.L. (1998) Nature 396, 474-477.
# Briefly, three uL of reagents (100 nM EPAC1, 250 nM RAP1B-BODIPY-GDP, 50 uM GDP) were dispensed into a 1536-well Greiner black solid-bottom medium binding assay plate. Controls and test compounds (23 nL) were transferred to the plate via a Kalypsys pin tool equipped with a 1536-pin array. The plates were centrifuged at 1,000 rpm for 15 seconds followed by 5 minute incubation at room temperature. The assay plates were read at 5 minute intervals for 30 minutes in the ViewLux plate reader using 480nm excitation and 540nm emission filters. The results were normalized to the agonist positive control of 6.5 mM cAMP.
# On the % scale 0 is the no-effect control and ±100 the full control effect; potency means the concentration at half of the fitted maximal effect.
# Chain of Rap guanine nucleotide exchange factor 3 (Homo sapiens) (O95398 whole entry, looked up): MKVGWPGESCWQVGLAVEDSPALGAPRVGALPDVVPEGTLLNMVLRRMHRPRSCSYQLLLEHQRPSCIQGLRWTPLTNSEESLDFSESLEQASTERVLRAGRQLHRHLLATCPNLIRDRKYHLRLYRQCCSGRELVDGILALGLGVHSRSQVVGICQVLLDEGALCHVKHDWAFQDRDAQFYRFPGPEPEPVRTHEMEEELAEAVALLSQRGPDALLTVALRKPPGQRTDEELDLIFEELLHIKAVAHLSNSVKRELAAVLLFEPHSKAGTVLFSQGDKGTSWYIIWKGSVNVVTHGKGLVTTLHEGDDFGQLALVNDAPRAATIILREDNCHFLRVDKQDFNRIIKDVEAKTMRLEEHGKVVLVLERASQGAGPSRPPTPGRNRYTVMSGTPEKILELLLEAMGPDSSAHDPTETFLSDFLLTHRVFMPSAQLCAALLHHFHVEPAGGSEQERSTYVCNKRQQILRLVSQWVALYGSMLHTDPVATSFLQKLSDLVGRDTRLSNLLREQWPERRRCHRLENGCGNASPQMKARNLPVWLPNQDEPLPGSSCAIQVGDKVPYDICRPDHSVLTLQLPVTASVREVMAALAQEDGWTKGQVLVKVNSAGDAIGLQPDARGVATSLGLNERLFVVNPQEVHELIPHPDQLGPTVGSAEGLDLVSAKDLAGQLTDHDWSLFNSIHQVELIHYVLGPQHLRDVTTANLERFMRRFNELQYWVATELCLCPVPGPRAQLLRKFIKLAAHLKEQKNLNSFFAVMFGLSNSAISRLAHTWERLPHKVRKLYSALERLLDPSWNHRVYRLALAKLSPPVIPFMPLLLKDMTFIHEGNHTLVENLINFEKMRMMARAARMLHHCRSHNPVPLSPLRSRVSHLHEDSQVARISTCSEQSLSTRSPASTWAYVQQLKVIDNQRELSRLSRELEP
Compound,max response,Potency
COCCNc1ncnc2ccc(-c3cccnc3)cc12,-29.2% (inactive),–
CC(Oc1ccccc1)C(=O)N[C@@H]1C(=O)N2[C@@H]1SC(C)(C)[C@@H]2C(=O)O (stereo partly drawn),-0.674% (inactive),–
O=c1[nH]c(=O)c2nc3ccccc3nc2[nH]1,-1.62% (inactive) and 3.86% (inactive),–
O=C(Nc1ccc(O)cc1)c1ccccc1O,7.12% (inactive),–
Fc1cccc(/C=N\N=C/c2cccc(F)c2)c1,-1.27% (inactive),–
COc1ccc(C)cc1N1C(=O)[C@@H]2C[C@H]1CN2Cc1cccc(OC)c1O,-2.66% (inactive),–
O=C(c1ccc(F)cc1)C1CCN(CCCCc2ccccc2)CC1,-5.39% (inactive),–
Cc1nc2cnc(Nc3ccccc3)nc2n(Cc2ccc(F)cc2)c1=O,15.4% (inactive),–
CN(C)c1ccc(/C=C/C=C/c2ccnc3ccccc23)cc1,–,112 µM (active)
c1ccc2c(Nc3ccncc3)nc(-c3ccc4c(c3)OCO4)nc2c1,10.9% (inactive),–
Cc1noc(C)c1-c1nccc(N2CCOCC2)n1,5.18% (inactive),–
COCCNc1ccnc(-c2cccc(NS(C)(=O)=O)c2)n1,-9.71% (inactive),–
Cn1c(=O)c(CCc2ccccc2)nc2cnc(Nc3ccccc3)nc21,-11% (inactive),–
C=O,-10.7% (inactive),–
O=C(c1ccncc1)N1CCC2(CCN(Cc3cc(C(F)(F)F)cc(C(F)(F)F)c3)CC2)CC1,-125% (inactive),–
O=C1OC(C(O)CO)C(O)=C1O (stereo not drawn),21.1% (inactive),–
O=C(c1csnn1)N1CCC2(CCN(Cc3nccs3)CC2)CC1,-44.7% (inactive),–
O=C1NC(CC(=O)N2CCC(n3c(C4CCC4)nc4cccnc43)CC2)c2ccccc21 (stereo not drawn),2.72% (inactive),–
CC(=O)OCC(=O)[C@@]1(O)CCC2C3CCC4=CC(=O)CC[C@@]4(C)[C@]3(F)C(O)C[C@]21C (stereo partly drawn),-5.21% (inactive),–
CCCCCCCCCCCCCCCCO,-1.51% (inactive),–
CC(C)NC(=O)N1CCC2(CC1)CCN(C(=O)c1cccn1C)CC2,-49.6% (inactive),–
CC(=O)OC1CCC2(O)CC1(C)CCC1C2CC1(C)C (stereo not drawn),-18.2% (inactive),–

Compound,max response,Potency
O=S1(=O)CCO[C@H]2Cc3ccccc3[C@H]2N1Cc1ccccc1,7.53% (inactive),–
Clc1ccccc1-c1cc(NCCN2CCOCC2)ncn1,-6.13% (inactive),–
N#Cc1cc2[nH]c(=O)c(=O)[nH]c2cc1[N+](=O)[O-],0.579% (inactive),–
COc1ccc2[nH]cc(CCNc3cc(-c4ccccc4CN(C)C)ncn3)c2c1,-42% (inactive),–
Nc1ccc2c3c(cccc13)C(=O)NC2=O,–,7.08 µM (active)
CC(C)NC(=O)N1CC[C@@]2(CCCN(C(=O)c3cccc(F)c3)C2)C1,17.8% (inactive),–
COC(=O)N1CCC[C@@]2(CCN(C(=O)NC(C)C)C2)C1,-60.9% (inactive),–
COC(=O)c1ccccc1-c1cc(C)cc2c1OC(CNC(=O)C1CCOC1)C2 (stereo not drawn),15.3% (inactive),–
Cc1cccc(C)c1NC(=O)NC1=CCCN1C,-23.6% (inactive),–
COC1[C@H](OC(N)=O)C(O)[C@H](Oc2ccc3c(O)c(NC(=O)c4ccc(O)c(CC=C(C)C)c4)c(=O)oc3c2C)OC1(C)C (stereo partly drawn),12.3% (inactive),–
CN(C)c1ccc(/C=c2\[nH]c(=O)/c(=C/c3ccc(N(C)C)cc3)[nH]c2=O)cc1,8.62% (inactive),–
O=C1C[C@H]2C=CCc3cccc(c32)CN1Cc1ccccc1,-26.6% (inactive),–
Cc1c(C(=O)NCC2CCCN(C)C2)cnn1-c1nccc(-c2ccco2)n1 (stereo not drawn),-6.37% (inactive),–
CC(C)C(=O)NC(C)c1nnc2n1CCN(Cc1cccc3ncccc13)CC2 (stereo not drawn),-0.781% (inactive),–
COc1cc2c(cc1OC)CC(=O)N(CCCN(C)C[C@H]1Cc3cc(OC)c(OC)cc31)CC2,1.48% (inactive),–
CC(=O)Nc1ccccc1-c1nc(CNC(=O)c2ccc(Cl)cc2)c(C)o1,-0.968% (inactive),–
COc1cc2[nH]c(C)c(CCN3CCN(c4ccccc4)CC3)c2cc1OC,5.71% (inactive),–
N[C@@H](C(=O)O)c1ccc(P(=O)(O)O)cc1,-5.54% (inactive),–
CS(=O)(=O)N1CCC2(CC1)CN(Cc1ccccc1)C2,-14.5% (inactive),–
O=C(O)CCC(=O)O,-16.2% (inactive),–
C=C1C(=O)C23C(O)C1CCC2[C@]12COC3(O)C(O)C1C(C)(C)CC[C@H]2O (stereo partly drawn),-116% (inactive),–
COc1ccc(-n2c(=O)c(C)nc3cnc(N4CCOCC4)nc32)cc1,-14.8% (inactive),–

Compound,max response,Potency
COc1ccc(-c2nc3cnc(OC)nc3n(Cc3ccc(F)cc3)c2=O)cc1,-45.5% (inactive),–
O=P(O)(O)OC[C@H](O)CO,-11.2% (inactive),–
CC(=O)Oc1c2c(c3c(c1CC=C(C)C)O[C@@]14C(=CC5CC1C(C)(C)OC4(C/C=C(\C)C(=O)O)C5=O)C3=O)OC(C)(CCC=C(C)C)C=C2 (stereo partly drawn),-112% (inactive),–
CC(C)(C)NCC(O)COc1cccc2[nH]c(=O)[nH]c12 (stereo not drawn),-8.93% (inactive) and -6.11% (inactive),–
CN1CC[C@H](c2c(O)cc(O)c3c(=O)cc(-c4ccccc4Cl)oc23)[C@H](O)C1,-89% (inactive),–
O=C(O)C(O)[C@@](O)(Cc1ccc(O)cc1)C(=O)O (stereo partly drawn),6.44% (inactive),–
CN(C)C(=O)[C@@H]1C[C@@H](Sc2nc3ccccc3[nH]2)CN1Cc1ccc(Cl)cc1,0.834% (inactive),–
FC(F)(F)c1ccccc1-c1cc(NCc2ccccc2)ncn1,-105% (inactive),–
O=C(c1cc(C(F)(F)F)cc(C(F)(F)F)c1)N1CCC[C@@]2(CCN(c3ccccn3)C2)C1,-122% (inactive),–
COCC(=O)N1CCC2(CCCN(c3ccccc3)C2)CC1,-14.6% (inactive),–
N#C/C(=C\c1ccc(O)c(O)c1)C(N)=O,-9.7% (inactive) and -17.1% (inactive),–
O=C(c1cc(C(F)(F)F)cc(C(F)(F)F)c1)N1CCC2(CC1)CN(c1ccncc1)C2,12.3% (inactive),–
COc1ccc(CCNc2ncnc3sc(C(=O)N4CCCC4)c(C)c23)cc1OC,-3.63% (inactive),–
Cc1cc(-c2ccnc(-n3ncc(C(=O)NC(C)(C)CO)c3C3CC3)n2)c(C)s1,5.17% (inactive),–
O=C1CCN(CCc2ccccc2)CCN1CCOc1ccccc1,21.5% (inactive),–
CC(N)=NCc1cccc(CN)c1,8.83% (inactive) and -11.8% (inactive),–
O=C(C[n+]1ccncc1)c1ccc2c(c1)CCCC2,-14.9% (inactive),–
OCC1CCCN(c2nc3cc4c(cc3cc2CNCc2cccs2)OCO4)C1 (stereo not drawn),-2.38% (inactive),–
C[C@@H]1CN(Cc2ccc3c(c2)CN(Cc2ccc(Oc4ncccn4)cc2)CCO3)C[C@H](C)O1,-1.6% (inactive),–
CC1(C)[C@H](O[C@H]2O[C@H](C(=O)O)[C@@H](O)[C@H](O)[C@H]2O[C@@H]2O[C@H](C(=O)O)[C@@H](O)[C@H](O)[C@H]2O)CC[C@@]2(C)[C@H]1CC[C@]1(C)[C@H]2C(=O)C=C2[C@H]3C[C@@](C)(C(=O)O)CC[C@]3(C)CC[C@]21C,5.45% (inactive),–
O=C(O)CCCCCCCCc1cn(CN2C(=O)c3ccccc3C2=O)nn1,12.5% (inactive),–
O=C(O)/C(=C/c1c(C(=O)O)[nH]c2cc(Cl)cc(Cl)c12)c1ccccc1,-0.525% (inactive),–

Compound,max response,Potency
CS(=O)(=O)N1CCC2(CCN(c3ccncc3)CC2)CC1,-40.6% (inactive),–
C#CCCCCCCCCCCCCCCCC(=O)O,-16.8% (inactive) and -0.644% (inactive),–
COc1ccccc1CNc1cc(-c2ccccc2CN(C)C)ncn1,-35.4% (inactive),–
O=C(c1cc(C(F)(F)F)cc(C(F)(F)F)c1)N1CCC2(CCCN(c3ccccn3)C2)CC1,-45% (inactive),–
COCCn1c(=O)c(-c2cc(F)cc(F)c2)nc2cncnc21,-6.52% (inactive),–
COc1ccccc1-c1nc(N2CCN(C)CC2)c2ccccc2n1,-31.8% (inactive),–
O=c1c(-c2ccc(F)cc2)nc2cnc(N3CCOCC3)nc2n1-c1ccccc1,-86.9% (inactive),–
Cc1[nH]c2c(C(=O)NCC3Cc4cccc(-c5cccnc5)c4O3)cccc2c1C (stereo not drawn),19.3% (inactive),–
Cc1ccc(C(=O)Nc2cccc(-c3nc(CNC(=O)c4ccccc4-n4cccn4)c(C)o3)c2)s1,-3.18% (inactive),–
Cc1cnc(C(=O)N2CCOc3ccc(CN4CCCC(C(=O)c5cccnc5)C4)cc3C2)[nH]1 (stereo not drawn),-8.53% (inactive),–
COc1ccc(Oc2ncc3nc(-c4ccc(F)cc4)c(=O)n(C)c3n2)cc1,-48.7% (inactive),–
C=C1C(=CC=C2CCC[C@@]3(C)[C@@H]2CC[C@H]3[C@H](C)CCCC(C)C)C[C@@H](O)C[C@@H]1O,-125% (inactive),–
CN(C)c1ccc(CN2CCOc3ccc(CN4CCC(O)(c5cccnc5)CC4)cc3C2)cc1,-6.57% (inactive),–
CC1(C)[C@@H]2CC[C@@]1(C)[C@H](OC(=O)CSC#N)C2,-10.5% (inactive),–
O=C(c1cnccn1)N1CCC2(CCCN(Cc3ccccc3)C2)CC1,-21.3% (inactive),–
O=c1c(-c2ccc(F)c(F)c2)nc2cncnc2n1-c1ccccc1,-25.2% (inactive),–
CN1CCN(c2ncncc2-c2ccc(C(=O)N(C)C)cc2)CC1,-22% (inactive),–
Nc1nc(/C(=C/CC(=O)O)C(=O)N[C@@H]2C(=O)N3C(C(=O)O)=CCS[C@H]23)cs1,13.2% (inactive),–
CCOC(=O)Cc1cccc(-c2cc(CCCCCCc3ccc(O[C@H]4O[C@H](COC(C)=O)[C@@H](OC(C)=O)[C@H](OC(C)=O)[C@@H]4OC(C)=O)c(-c4cccc(CC(=O)OCC)c4)c3)ccc2O[C@H]2O[C@H](COC(C)=O)[C@@H](OC(C)=O)[C@H](OC(C)=O)[C@@H]2OC(C)=O)c1,-9.09% (inactive),–
O=C(c1ccco1)N1CCC[C@@]2(CCN(c3ccccc3)C2)C1,-31.3% (inactive),–
NCCCNCCCCN(CCCN)/[N+]([O-])=N/O,-13.7% (inactive),–
Cc1csc(-c2coc3cc(O[C@@H]4O[C@H](CO)[C@@H](O)[C@@H](O)[C@H]4O)ccc3c2=O)n1,-1.66% (inactive),–

# — PubChem BioAssay AID1645883 (National Center for Advancing Translational Sciences (NCATS), 2021)
